Here are results for five compounds from PubChem BioAssay.

The source made the active and inactive calls.

Assay [1] is described as follows: small molecules captured by biotinylated probe aFSTL3 – biochemical, small-molecule microarray, fluorescence 635/667, stem cell growth factor project, primary screen (AID 1064).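 Note: measures binding of the biotinylated anti-FSTL3 antibody to printed compounds.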 Conditions: higher = more signal.
A short description of assay [2]: binders from COS7 lysate, DM2A8 probe, primary screen, torsin A project, cell lysate, small-molecule microarray, fluorescence 635/667 (AID 1065). Conditions: higher = more signal, COS7 lysate expressing mutant human TOR1A.
A short description of assay [3]: small molecules captured by biotinylated probe aFGF2 – biochemical, small-molecule microarray, fluorescence 635/667, stem cell growth factor project, primary screen (AID 1067).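 Note: measures binding of biotinylated aFGF2 protein to printed compounds on slides; z-score merges feature fluorescence and signal-to-noise across triplicate slides.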 Conditions: higher = more signal.
Assay [4] in a line: small molecules captured by biotinylated probe aFGF10 – biochemical, small-molecule microarray, fluorescence 635/667, stem cell growth factor project, primary screen (AID 1071).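 Note: score merges 667 nm spot intensity and signal to noise from triplicate slides.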 Conditions: higher = more signal.
Assay [5] concerns the target Neurogenic locus notch homolog protein 2 (Homo sapiens) (UniProt Q04721). As to the kind of experiment: small molecules binding Notch2 protein – biochemical, small-molecule microarray, 635 nm fluorescence, stem cell growth factors, primary screen (AID 1073). Conditions: higher = more signal.
Assay [6] has as its target Pro-neuregulin-1, membrane-bound isoform (Homo sapiens) (UniProt Q02297). Nature of the assay: small molecules binding neuregulin-1 protein – biochemical, small-molecule microarray, fluorescence 635/667, psychiatric disease protein project, primary screen (AID 1075).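 Note: score combines 667 nm spot fluorescence with signal to noise.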 Conditions: NRG1 binding, 635 nm fluorescence, higher = more signal.
The test system of assay [7] is Neuregulin-1 EGF-like domain. As to the kind of experiment: small molecules binding NRG1 EGF domain – biochemical, small-molecule microarray, 635 nm fluorescence, primary screen (AID 1081).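 Note: binding of the protein to compounds printed on small-molecule microarray slides.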 Conditions: higher = more signal.
The nature of assay [8]: FRG1 expression reporter modulators in myotubes – cell-based, C2C12 myotubes, firefly/Renilla luciferase, luminescence, FRG1 inhibition for FSHD, primary screen (AID 1084). Conditions: FRG1 promoter luciferase, higher = more signal, called active from +8 up or from −8 down.
The nature of assay [9]: small molecules captured by biotinylated probe aFST – biochemical, small-molecule microarray, fluorescence 635/667, stem cell growth factor project, primary screen (AID 1086).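 Note: score merges 667 nm fluorescence with signal-to-noise of each printed compound spot.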 Conditions: higher = more signal.
Assay [10] in a line: binders of probe aHhip on microarray, primary screen, stem cell growth factor project, biochemical, small-molecule microarray, fluorescence 635/667 (AID 1087).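 Note: score merges spot fluorescence at 667nm with spot signal to noise ratio.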 Conditions: higher = more signal.
The test system of assay [11] is PRMT1 (protein arginine N-methyltransferase 1). Nature of the assay: small molecules binding arginine methyltransferase PRMT1 – biochemical, small-molecule microarray, 635 nm fluorescence, primary screen (AID 1088).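 Note: binding of Prmt1 protein to compounds spotted on small-molecule microarray slides.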 Conditions: higher = more signal.
A short description of assay [12]: growth effects on S. cerevisiae YJM789 – YJM789 clinical isolate, OD600, 24 h, basal, primary screen (AID 1089).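 Note: growth of clinical yeast isolate S. cerevisiae YJM 789 seeded 1000 cells per well; test concentration not given here.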 Conditions: higher = more signal, called active from +8 up or from −8 down.
Assay [13] is described as follows: S. pombe growth modifiers, basal conditions – strain 972, OD600, 24 h, no modulator, primary screen (AID 1090).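 Note: basal condition with compound alone and no growth modifier present; test concentration not given here.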 Conditions: S. pombe 972 growth, higher = more signal, called active from +8 up or from −8 down.
Assay [14] in a line: budding yeast growth modifiers under rapamycin – strain BY4716, OD600, 96 h, primary screen (AID 1091). Note: test concentration not given here. Conditions: S. cerevisiae BY4716 + rapamycin, higher = more signal, called active from +8 up or from −8 down.
The target of assay [15] is Torsin-1A-interacting protein 2 (Homo sapiens) (UniProt Q8NFQ8). As to the kind of experiment: small molecules binding lysate-expressed LULL1 – cell lysate, human LULL1 lysate, 635/667 nm fluorescence, primary screen (AID 1092).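 Note: probe is lysate of COS7 cells overexpressing human LULL1; score merges per-feature 667 nm fluorescence with signal-to-noise.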 Conditions: small-molecule microarray, hLULL1 lysate binding, 635 nm fluorescence; higher = more signal.
Assay [16] in a line: optical density change of DRC41 E. coli – strain DRC41, OD650, 24 h, E. coli filamentation project, primary screen (AID 1093).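 Note: MC1000 strain lacking acrAB efflux and sulA so SOS filamentation is blocked; test concentration not given here.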 Conditions: E. coli DRC41 growth, higher = more signal, called active from +8 up or from −8 down.
The nature of assay [17]: probe aLefty2 binding to arrayed compounds – biochemical, biotinylated probe, 635/667 nm fluorescence, primary screen (AID 1094).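 Note: score merges spot fluorescence near 667 nm with spot signal-to-noise ratio.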 Conditions: small-molecule microarray, higher = more signal.
Assay [18] concerns Noggin (protein binding on small-molecule microarray). Nature of the assay: small molecules binding Noggin protein – biochemical, 635/667 nm fluorescence, primary screen (AID 1095).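 Note: score merges 667 nm feature fluorescence with signal to noise over triplicate slides.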 Conditions: 635 nm fluorescence, higher = more signal.
In assay [19] the target is Neurogenic locus notch homolog protein 3 (Homo sapiens) (UniProt Q9UM47). As to the kind of experiment: small molecules binding NOTCH3 protein – biochemical, 635/667 nm fluorescence, primary screen (AID 1096). Conditions: small-molecule microarray, 635 nm fluorescence, higher = more signal.
Assay [20] in a line: probe aEGFR binding to arrayed compounds – biochemical, biotinylated probe, 635/667 nm fluorescence, primary screen (AID 1097).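 Note: probe is a biotinylated anti-EGFR antibody binding compounds printed on slides; score combines fluorescence near 667 nm and signal to noise of each spot.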 Conditions: small-molecule microarray, higher = more signal.

Chain of Neurogenic locus notch homolog protein 2 (Homo sapiens) (Q04721 whole entry, looked up, canonical isoform): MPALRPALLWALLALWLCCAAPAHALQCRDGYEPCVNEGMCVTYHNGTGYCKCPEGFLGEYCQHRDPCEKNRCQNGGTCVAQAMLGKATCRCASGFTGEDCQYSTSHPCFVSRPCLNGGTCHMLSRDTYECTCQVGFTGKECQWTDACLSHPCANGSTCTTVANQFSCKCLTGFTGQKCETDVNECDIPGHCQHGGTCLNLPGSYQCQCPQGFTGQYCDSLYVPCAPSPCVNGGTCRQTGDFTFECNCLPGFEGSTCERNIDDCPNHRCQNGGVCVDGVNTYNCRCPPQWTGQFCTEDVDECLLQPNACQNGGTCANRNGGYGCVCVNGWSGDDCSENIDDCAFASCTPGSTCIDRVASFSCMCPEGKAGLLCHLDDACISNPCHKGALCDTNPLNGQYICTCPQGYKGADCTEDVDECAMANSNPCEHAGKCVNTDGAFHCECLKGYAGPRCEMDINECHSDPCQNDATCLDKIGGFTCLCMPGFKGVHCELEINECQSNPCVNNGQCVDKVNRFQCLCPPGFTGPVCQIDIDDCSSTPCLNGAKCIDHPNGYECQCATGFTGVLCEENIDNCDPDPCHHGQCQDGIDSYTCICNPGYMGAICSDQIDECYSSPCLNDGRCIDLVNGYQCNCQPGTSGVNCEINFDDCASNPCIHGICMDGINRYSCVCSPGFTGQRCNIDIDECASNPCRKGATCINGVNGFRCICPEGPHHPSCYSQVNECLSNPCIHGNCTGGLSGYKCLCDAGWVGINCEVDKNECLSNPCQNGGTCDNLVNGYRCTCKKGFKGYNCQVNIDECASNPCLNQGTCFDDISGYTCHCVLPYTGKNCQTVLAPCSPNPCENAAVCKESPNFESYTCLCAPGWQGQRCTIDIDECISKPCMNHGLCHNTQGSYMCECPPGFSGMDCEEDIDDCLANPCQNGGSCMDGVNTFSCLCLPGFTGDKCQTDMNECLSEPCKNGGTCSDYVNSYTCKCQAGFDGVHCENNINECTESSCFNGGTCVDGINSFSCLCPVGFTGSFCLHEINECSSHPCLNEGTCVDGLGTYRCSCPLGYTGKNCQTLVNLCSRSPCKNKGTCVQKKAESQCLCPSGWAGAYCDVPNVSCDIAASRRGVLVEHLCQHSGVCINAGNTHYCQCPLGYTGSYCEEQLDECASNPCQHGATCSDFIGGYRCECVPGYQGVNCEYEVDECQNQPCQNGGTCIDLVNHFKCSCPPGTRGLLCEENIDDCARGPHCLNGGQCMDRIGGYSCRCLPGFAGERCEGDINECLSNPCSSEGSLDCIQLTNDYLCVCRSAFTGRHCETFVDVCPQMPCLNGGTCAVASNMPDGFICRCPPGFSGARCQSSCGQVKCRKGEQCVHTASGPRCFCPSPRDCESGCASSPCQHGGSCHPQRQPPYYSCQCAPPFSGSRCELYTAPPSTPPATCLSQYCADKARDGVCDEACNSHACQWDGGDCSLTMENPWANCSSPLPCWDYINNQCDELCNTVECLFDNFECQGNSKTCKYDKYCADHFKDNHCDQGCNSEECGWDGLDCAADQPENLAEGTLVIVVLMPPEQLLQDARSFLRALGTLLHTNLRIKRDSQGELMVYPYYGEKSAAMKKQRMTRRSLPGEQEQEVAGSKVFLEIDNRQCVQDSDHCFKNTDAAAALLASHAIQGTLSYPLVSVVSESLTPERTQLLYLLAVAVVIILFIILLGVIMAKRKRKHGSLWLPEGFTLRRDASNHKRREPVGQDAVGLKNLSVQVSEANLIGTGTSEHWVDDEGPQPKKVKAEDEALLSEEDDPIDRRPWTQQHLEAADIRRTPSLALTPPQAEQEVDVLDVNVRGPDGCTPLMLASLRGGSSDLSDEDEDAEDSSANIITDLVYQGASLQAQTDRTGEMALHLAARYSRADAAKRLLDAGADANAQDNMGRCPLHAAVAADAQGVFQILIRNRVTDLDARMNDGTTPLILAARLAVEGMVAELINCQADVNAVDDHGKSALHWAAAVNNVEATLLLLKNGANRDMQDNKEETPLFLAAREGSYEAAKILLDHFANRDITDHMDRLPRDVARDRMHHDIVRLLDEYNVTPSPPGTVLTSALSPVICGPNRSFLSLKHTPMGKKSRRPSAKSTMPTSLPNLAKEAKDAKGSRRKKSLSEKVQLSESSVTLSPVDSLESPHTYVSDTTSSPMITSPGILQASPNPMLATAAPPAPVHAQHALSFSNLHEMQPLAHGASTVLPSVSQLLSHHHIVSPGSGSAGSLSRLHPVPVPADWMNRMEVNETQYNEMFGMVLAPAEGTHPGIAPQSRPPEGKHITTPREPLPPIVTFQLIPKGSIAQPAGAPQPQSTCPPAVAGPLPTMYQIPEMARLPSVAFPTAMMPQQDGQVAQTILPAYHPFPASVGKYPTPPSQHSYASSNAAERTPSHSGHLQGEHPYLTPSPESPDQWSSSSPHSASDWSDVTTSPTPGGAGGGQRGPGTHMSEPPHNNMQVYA
Chain of Pro-neuregulin-1, membrane-bound isoform (Homo sapiens) (Q02297 whole entry, looked up, the tested form may be a part, canonical isoform): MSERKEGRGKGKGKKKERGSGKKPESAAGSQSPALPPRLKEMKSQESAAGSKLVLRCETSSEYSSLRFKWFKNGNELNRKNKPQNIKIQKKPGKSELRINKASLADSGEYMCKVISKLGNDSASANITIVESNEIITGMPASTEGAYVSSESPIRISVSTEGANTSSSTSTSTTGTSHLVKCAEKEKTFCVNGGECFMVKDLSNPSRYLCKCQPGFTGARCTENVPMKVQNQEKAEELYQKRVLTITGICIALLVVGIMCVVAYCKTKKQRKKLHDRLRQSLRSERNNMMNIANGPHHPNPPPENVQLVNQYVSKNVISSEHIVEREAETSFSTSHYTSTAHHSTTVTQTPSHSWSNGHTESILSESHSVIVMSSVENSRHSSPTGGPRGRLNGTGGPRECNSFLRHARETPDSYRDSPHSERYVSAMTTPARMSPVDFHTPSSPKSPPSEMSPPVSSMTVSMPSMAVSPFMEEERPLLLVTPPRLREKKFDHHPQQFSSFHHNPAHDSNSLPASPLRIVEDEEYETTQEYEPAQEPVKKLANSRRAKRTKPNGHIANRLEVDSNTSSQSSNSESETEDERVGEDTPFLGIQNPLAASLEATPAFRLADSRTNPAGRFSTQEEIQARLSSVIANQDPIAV
Chain of Torsin-1A-interacting protein 2 (Homo sapiens) (Q8NFQ8 whole entry, looked up): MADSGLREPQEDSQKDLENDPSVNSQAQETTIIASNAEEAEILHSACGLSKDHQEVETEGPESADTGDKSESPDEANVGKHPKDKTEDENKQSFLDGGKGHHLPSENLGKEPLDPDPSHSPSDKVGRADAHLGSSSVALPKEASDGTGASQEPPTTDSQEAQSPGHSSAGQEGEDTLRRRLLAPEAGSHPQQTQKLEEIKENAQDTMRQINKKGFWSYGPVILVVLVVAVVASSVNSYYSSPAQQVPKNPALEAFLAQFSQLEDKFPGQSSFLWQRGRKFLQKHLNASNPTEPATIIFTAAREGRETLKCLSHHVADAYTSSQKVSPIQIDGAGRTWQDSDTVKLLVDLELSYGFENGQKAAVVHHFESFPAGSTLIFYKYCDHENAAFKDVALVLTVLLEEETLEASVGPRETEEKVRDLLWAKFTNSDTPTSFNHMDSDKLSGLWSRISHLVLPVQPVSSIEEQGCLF

For the compound `CCOc1cc(C(O)C2C=CC3C(=O)N(c4ccccc4)C(=O)C3N2Nc2ccccc2)ccc1O` (stereo not given), the composite z-score in assay [1] was found to be 0.259; in [2], 0.107; in assay [3] it was 0.252; in assay [4], 1.03; in assay [5], 0.66; in assay [6] it was 1.8. In addition, the composite z-score is 1.2 in assay [7]; 0.771 in assay [9]; -0.189 in assay [10]; 0.408 in [11]; 3.52 in assay [15]; -0.0371 in assay [17]. Moreover, the figures for the composite z-score in assay [18], in [19] and in assay [20] were -0.419, 0.498 and 0.0192, respectively. In addition, the z-score in assay [8] was 0.893 (inactive); in assay [12], 0.881 (inactive); in [13], -0.692 (inactive); in assay [14], 1.2 (inactive); in assay [16], 0.374 (inactive).

Turning to `[N-]=[N+]=Nc1ccccc1C[C@@]1(C(=O)NCCN2CCOCC2)N=C(c2ccc(OCCCO)cc2)O[C@@H]1c1ccccc1`, the composite z-score in assay [1] was determined as 0.234; in assay [2], 0.205; in [3], 0.146; in assay [4], 0.409; in assay [5], 1.59; in [6] it was 1.6. The composite z-score in [7] is 1.24; in assay [9], 1.01; in [10], -0.286; in assay [11], 1.55; in [15] it was 3.27; in assay [17] it was -0.0673. The values for the composite z-score in assay [18], in [19] and in [20] were 0.748, 1.08 and 0.0371, respectively. Further, the z-score in [8] is -1.23 (inactive); in assay [12], -2.58 (inactive); in [13] it was -4.77 (inactive); in [14] it was -1.77 (inactive); in assay [16] it was 1.26 (inactive).

Turning to `O=C1O[C@H](c2ccccc2)[C@H](c2ccccc2)N2[C@H]1[C@@H](C(=O)Nc1nc3ccccc3s1)[C@]1(C(=O)Nc3ccc(C#CC4(O)CCCCCC4)cc31)[C@H]2c1ccc(OCCO)cc1`, the composite z-score is -0.317 in [1]; 0.792 in assay [2]; -0.129 in [3]; 0.805 in [4]; 0.642 in [5]; 1.7 in [6]. The composite z-score amounted to 1.06 in assay [7]; 0.395 in assay [9]; 0.0413 in assay [10]; 1.56 in assay [11]; 2.2 in assay [15]; 0.0317 in assay [17]. In addition, the values for the composite z-score in assay [18], in assay [19] and in [20] were 0.986, 1.02 and 0.0589, respectively. Also, the z-score in assay [8] is 1.97 (inactive); in assay [12], 1.22 (inactive); in assay [13], 1.76 (inactive); in assay [14], 1.76 (inactive); in assay [16], 0.546 (inactive).

For the compound `CC(C)(C)OC(=O)CC[C@]12N=C(c3ccc(OCCCO)cc3)O[C@H]1c1ccccc1N(CCS(=O)(=O)c1ccccc1)C2=O`, the composite z-score in assay [1] is 0.144; in [2], 0.433; in assay [3], -0.0024; in [4], 0.137; in assay [5], 1.42; in assay [6], 0.882. Also, the composite z-score stood at 1.26 in [7]; 0.682 in assay [9]; 0.0139 in assay [10]; 1.55 in assay [11]; 3.17 in assay [15]; 0.101 in [17]. The composite z-score in [18] worked out at 0.905; in assay [19], 1.1; in assay [20], 0.0288. The z-score in assay [8] is 0.281 (inactive); in assay [12] it was 1.03 (inactive); in assay [13], 1.65 (inactive); in [14], 0.246 (inactive); in assay [16] it was 0.522 (inactive).

In the case of `COc1ccc(CCNC(=O)[C@@]2(Sc3ccc(C)cc3)CC(=O)N(C3CCCCC3)[C@@H]2c2ccc(CO)cc2I)cc1`, the composite z-score is -0.113 in assay [1]; 0.567 in assay [2]; 0.0561 in [3]; 0.773 in [4]; 1.23 in [5]; 1.29 in assay [6]. Further, the composite z-score in assay [7] was 1.02; in [9], 0.306; in [10], -0.0237; in assay [11] it was 1.42; in assay [15] it was 2.71; in assay [17], -0.0823. For the same compound, the composite z-score in [18] amounted to 0.53; in [19] it was 1.1; in assay [20] it was 0.0414. The z-score is -1.57 (inactive) in assay [8]; -1.11 (inactive) in [12]; 0.0408 (inactive) in [13]; 0.766 (inactive) in [14]; -0.0209 (inactive) in assay [16].
